The panel holds about 83,000 compounds, 20% with a hit somewhere; the sample as a whole holds those more often.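 Results are percent growth after 48 hours of single-concentration exposure. 100 means growth as in untreated cells, lower positive values show inhibition; negative values down to -100 show cell death.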 Unmarked numbers belong to inactive results. Active and inactive are the calls of the source. How the source made its calls: active means growth percent below 10; inactive means the rest.
What follows are compounds tested on NCI-H460 lung (assay: NCI-60 one-dose screen, 48 h (100 = growth as untreated, 0 = no growth, -100 = all killed)). Conditions: 10 µM unless noted.
For `CCC(C)(C)c1ccc(OCCCCN2CCN(c3ccncc3)CC2)cc1`, the growth was 24.9%. `COc1ccc(C(=O)/C=C/c2ccc(Oc3nc(Nc4ccc(F)cc4)nc(N(C)C)n3)c(OC)c2)cc1` gave a growth of 26.2%. `S=c1c2ccccc2nc2n1CCc1c-2[nH]c2ccccc12` gave a growth of 71.2%. For `CCOC(=O)COc1c(OC)c(OC)cc2oc(-c3cccc(C(=O)Nc4ccc(Cl)cc4)c3)cc(=O)c12`, the growth was 83.5%.

These compounds were tested on HOP-92 NSCLC in the same assay as above. Conditions: 10 µM unless noted.
`C/C(=N\N=C1/C(=O)Nc2ccc(Cl)cc21)c1ccc2c(c1)Nc1ccccc1S2` was tested, and the growth was -10.5% (active). With `CCCSc1nc(NCCc2c[nH]c3ccccc23)c(C#N)c(-c2ccc(F)cc2)n1` the growth was 52.1%. In the case of `COc1cc(C2CC(c3cc(OC)c(OC)c(OC)c3)=NN2C(C)=O)ccc1OCc1ccccc1` (centres undefined), the growth is reported as -4.8% (active). Compound `Cc1cc2c(cc1Cl)C(=O)/C(=C/c1ccccc1)O2` has a growth of 44.4%. `COc1ccc2[nH]cc(-c3nc(N)nnc3-c3cn(C)c4ncccc34)c2c1` showed a growth of 81.2%. For `Cc1ccc(C(=O)CSc2nc3ccc(F)cc3c(=O)n2-c2ccc(Cl)cc2)cc1`, the growth was -2.96% (active). With `CCCCSc1nc(NCCc2c[nH]c3ccccc23)c(C#N)c(-c2ccccc2)n1` the growth was -1.67% (active). `Cn1cc(-c2nc(N)nnc2-c2c[nH]c3ccc(Br)cc23)c2cccnc21` was tested, and the growth was 94.1%. `CN(C)CCOc1ccc(C(=O)C2[C@H](c3ccc(Cl)cc3)[C@@H](c3ccccc3)NC23C(=O)Nc2ccc(Br)cc23)cc1` (some centres undefined) gave a growth of 23.5%. Work on `CN1CCN(/C(=N\c2sc(-c3ccccc3)nc2-c2ccccc2)c2ccccc2)CC1` yielded a growth of 80.2%. In the case of `CCCSc1nc(NCCc2c[nH]c3ccccc23)c(C#N)c(-c2ccccc2)n1`, the growth is reported as 78.9%. With `CCN(CC)c1ccnc(CNCCSC(c2ccccc2)(c2ccccc2)c2ccc(OC)cc2)c1` the growth was -30% (active). With `COc1cc2oc(-c3cccc(C(=O)Nc4cccc([N+](=O)[O-])c4)c3)cc(=O)c2c(OC)c1OC` the growth was 6.73% (active). `O=C(COc1ccc(NC(=O)Nc2ccc(Cl)c(Cl)c2)cc1)N=Nc1c(O)[nH]c2ccc([N+](=O)[O-])cc12` showed a growth of 94%. For `COc1cc(-c2nc3cc(Cl)c(Cl)cc3[nH]2)ccc1OCc1nnc(-c2cccs2)o1`, the growth was 69%. For `CCCCCCCCc1ccc(C(=O)Nc2ccc(C)cc2C(=O)O)cc1C`, the growth was 99%. With `CCOP(=O)(OCCCl)c1nc(-c2ccc(C)cc2)oc1NCc1ccccc1` (centres undefined) the growth was 75.5%. With `NS(=O)(=O)c1ccc(N=Nc2c(O)n(CC(=O)Nc3ccccc3)c3ccccc23)cc1` the growth was 77.3%. Compound `CC1(C)CC[C@]2(C(=O)Nc3ccccc3)CC[C@]3(C)C(=CCC4[C@@]5(C)C[C@@H](O)[C@H](O)[C@@](C)(CO)C5CC[C@]43C)C2C1` (some centres undefined) has a growth of 39.1%. `COc1ccccc1C(=O)NN1C(=O)/C(=C/C2=Cc3ccccc3OC2)SC1=S` showed a growth of 86.6%. With `COc1ccc(NC(=O)[C@H](CO)NC(=O)OC(C)(C)C)cc1C(=O)Nc1cccc(C2CC(=O)c3c(cc(OC)c(OC)c3OC)O2)c1` (some centres undefined) the growth was 81.9%. For `COc1ccc(C2(SCCNCc3cc(N(C)C)ccn3)c3ccccc3C=Cc3ccccc32)cc1`, the growth was 0.307% (active). `COc1ccc2[nH]c(O)c(N=NC(=O)COc3ccc(NC(=O)Nc4ccccc4)cc3)c2c1` was tested, and the growth was -9.25% (active). Compound `COc1cc(/C=C/C(=O)c2ccc(C)cc2)ccc1Oc1nc(Nc2ccc(F)cc2)nc(N(C)C)n1` has a growth of 52.7%. In the case of `CCN(CC)CCOc1ccc(Nc2ncc3cc(-c4ccc(O)c(C#N)c4)c(=O)n(C)c3n2)cc1`, the growth is reported as -5.3% (active). For `CC(/C=C1\SC(=S)N(CCCC(=O)NC(CC(C)C)C(=O)O)C1=O)=C\c1ccccc1` (centres undefined), the growth was 7.81% (active). `COc1cc2c(c(OC)c1OC)C(=O)CC(c1cccc(NC(=O)c3cc(N)ccc3Cl)c1)O2` (centres undefined) gave a growth of 69.5%. Compound `CC(=O)OC[C@@]1(C)C2CC[C@]3(C)C(CC=C4C5CC(C)(C)CC[C@]5(C(=O)Nc5cccc(C)c5)CC[C@]43C)[C@@]2(C)C[C@@H](OC(C)=O)[C@@H]1OC(C)=O` (some centres undefined) has a growth of 50.8%. In the case of `CCCCc1c(Nn2cnnn2)no[n+]1[O-]`, the growth is reported as 46.4%. With `CC(C)Sc1nc(NCCc2c[nH]c3ccccc23)c(C#N)c(-c2ccc(F)cc2)n1` the growth was 20.1%.

From PubChem BioAssay (NCI)
